Screens (PubChem)
IL-1B inflam inh – inhibitors of inflammasome signaling (IL-1 beta secretion); THP-1 LPS/ATP IL-1B secretion, AlphaLISA, 16 h; active compounds read low; activity change, % at 57.5 µM; 360,000 tested, 4.7% active; AID 743279; in the data active = activity change below about -50%; inconclusive = mostly about -30% to -49%
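THP-1 cells pretreated 1 hr with compounds (up to 57.5 uM final), then stimulated with LPS (250 ng/mL final) plus ATP (1.25 mM final); secreted IL-1B measured by AlphaLISA after 16 hr, decreased signal indicating inhibition.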
TDP1 block – TDP1 (human) enzyme inhibition; recombinant TDP1, AlphaScreen DNA substrate cleavage; Potency, µM (series often up to 130 µM), actives largely listed as inhibitors; 350,000 tested, 0.28% active; AID 485290; note: nearly all actives have a fitted effect of over 40% in size
Target sequence (Q9NUW8 whole entry, looked up): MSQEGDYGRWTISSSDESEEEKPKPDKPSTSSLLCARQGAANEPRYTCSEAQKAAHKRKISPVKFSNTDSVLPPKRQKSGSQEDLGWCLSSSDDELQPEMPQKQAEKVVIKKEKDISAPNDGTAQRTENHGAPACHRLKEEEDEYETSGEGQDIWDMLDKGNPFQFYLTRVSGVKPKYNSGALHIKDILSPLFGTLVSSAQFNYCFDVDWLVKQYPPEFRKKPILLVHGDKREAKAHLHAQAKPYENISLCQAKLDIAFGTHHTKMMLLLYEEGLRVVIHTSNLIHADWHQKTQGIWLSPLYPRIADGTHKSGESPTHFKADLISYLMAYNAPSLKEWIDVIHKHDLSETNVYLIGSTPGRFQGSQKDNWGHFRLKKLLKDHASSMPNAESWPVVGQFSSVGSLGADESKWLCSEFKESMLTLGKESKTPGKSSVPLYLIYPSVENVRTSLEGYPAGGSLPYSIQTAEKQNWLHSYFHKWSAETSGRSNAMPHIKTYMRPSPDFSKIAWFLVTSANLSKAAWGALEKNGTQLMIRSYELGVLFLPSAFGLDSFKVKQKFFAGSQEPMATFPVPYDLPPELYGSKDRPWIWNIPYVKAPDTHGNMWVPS
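Tdp1 1 nM final; 15 min RT w/ cpd; substrate 15 nM, 5 min; beads 10 ug/ml, 10 min; AlphaScreen read. Neg ctrl: no enzyme.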
TDP1 cell CPT – DT40-hTDP1 cell growth loss with CPT. 420,000 tested, 12% active. AID 686979. Potency, µM (top dose mostly 46.2 µM), usual class: inhibitors. chicken DT40 Tdp1-/-;hTDP1 cells + 20 nM CPT, ATP luminescence, 48 h; note: nearly all actives have a fitted effect of over 55% in size
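Chicken DT40 Tdp1-/- cells complemented with human TDP1, 400 cells/well, exposed to compounds plus 20 nM camptothecin for at least 48 h at 37 C; viability read as ATP content by CellTiter-Glo luminescence.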
DT40 TDP1 no CPT – qHTS for Inhibitors of human tyrosyl-DNA phosphodiesterase 1 (TDP1): qHTS in cells in absence of CPT; DT40 Tdp1-/- hTDP1 cells, no CPT, ATP luminescence, 48 h; Potency, µM (highest dose often 46.2 µM), actives largely listed as inhibitors; 420,000 tested, 15% active; note: nearly all actives have a fitted effect of over 55% in size
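Seeded 400 DT40-hTDP1 cells/well (vehicle DMSO, no 20 nM CPT); pinned compounds; ≥48 hr at 37 °C; CellTiter-Glo luminescence as viability measure.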
TGFb SMAD3 inh – inhibitors of TGF-b signaling; Potency, µM (highest dose often 46.1 µM), hits mostly inhibitors; HepG2 CAGA-GFP TGF-b/SMAD3 reporter, GFP fluorescence, 18 h; TGF-beta stimulated, 500 pg/mL final; 410,000 tested, 1.2% active; note: nearly all actives have a fitted effect of over 65% in size
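HEPG2 CAGA-GFP cells (1000/well, DMEM with 1% FBS) were pre-incubated 2 h at 37 degrees C, given compound by pin tool, then stimulated with TGF-beta at 500 pg/mL final for 18 h before per-cell GFP fluorescence imaging.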
HepG2 viability – HepG2 cytotoxicity, counter-screen for TGF-b inhibitors | Potency, µM (highest dose often 46.1 µM), hits mostly cytotoxic | 410,000 tested, 0.76% active | AID 588856 | HepG2 CAGA-GFP viability, ATP luminescence, 18 h
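HepG2 CAGA-GFP cells (1000/well, DMEM with 1% FBS) received compound, then TGF-beta at 500 pg/mL final, and were incubated 18 hours at 37 degrees C. Viability was read by CellTiter-Glo luminescence. Media-only wells were set as complete cell-killing and DMSO as no toxicity.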
Hits are given with their value; i = inactive; ? = inconclusive; nt = no result given; ! = not active in a repeat; [ ] = another dose, or the depositor's remark. An excerpt weighted towards active compounds, which were near 19% of everything screened. Unless noted, calls come from the whole dose curve; as a rule, active = well fitted curve in the direction sought with a large enough effect; inconclusive = small, poorly fitted or top-dose-only effect, or another doubt; inactive = no such curve, though single readings can be large; an effect the other way counts as inactive or inconclusive.

SMILES	IL-1B inflam inh	TDP1 block	TDP1 cell CPT	DT40 TDP1 no CPT	TGFb SMAD3 inh	HepG2 viability
Cc1ccc(CSCC(=O)N2CCOCC2)cc1	i	i	6.5µM	10µM	i	i
CCOc1ccccc1CNc1nc2nc(C)c(CC(=O)OC)c(=O)n2[nH]1	nt	i	i	i	i	i
CCOc1ccccc1NC(=O)c1nc[nH]c1C(=O)Nc1ccccc1OCC	i	i	16µM	?	i	i
CC(C)Oc1ccc2c(=O)c(-c3ccccc3)coc2c1	i	i	?	18µM!	i	i
Cc1cc(C)c(S(=O)(=O)N2CCN(c3ccc([N+](=O)[O-])c(-n4nc(C)cc4C)c3)CC2)c(C)c1	i	i	26µM	21µM	i	i
Cc1c(P(=S)(c2ccccc2)c2ccccc2)[n+]2ccccc2n1CC(=O)c1ccccc1	nt	i	nt	nt	nt	nt
CC(=O)N1CCc2c(sc3c2c(=O)n(-c2ccccc2)c(=O)n3CC(=O)c2ccccc2)C1	nt	i	i	i	?	i
CSc1nnc(CNS(=O)(=O)c2ccc(F)cc2F)n1-c1ccccc1C	nt	nt	?	i	nt	nt
O=C1c2cccc3cccc(c23)C(=O)N1CCCN(C(=O)c1cccs1)c1cccc(F)c1	i	i	?	16.4µM	i	i
Cc1ccc(CSc2nc3cccnc3n2Cc2ccc(C(=O)NCc3cccs3)cc2)cc1	nt	i	i	i	i	i
NCCNS(=O)(=O)c1ccc(Cl)c2ccncc12	nt	i	nt	nt	nt	nt
COc1ccccc1-c1cc(C(=O)N/N=C/c2cccs2)c2ccccc2n1	i	i	?	?	i	i
CC(C)[C@@H]1CN=C(N)N1C[C@@H]1CCCN1C[C@H](C)N1C[C@@H](Cc2ccccc2)N(CCc2ccc(Cl)c(Cl)c2)C1=N	-75	i	?	?	i	i
Cc1c(C)n(Cc2ccc(Cl)cc2)c2ccc(C(=O)NCCN3CCOCC3)cc12	i	i	?	?	i	i
CC1(C)Cc2nc3sc4c(N(CCO)CCO)ncnc4c3cc2CO1	i	i	i	?	i	i
CC(C)(C)n1ncc2c(=O)n(Cc3ccccc3F)cnc21	nt	nt	nt	nt	i	i
O=C(CN1CCN(Cc2ccc(Cl)cc2)C1=O)NCCCN1CCN(c2ccc(F)cc2)CC1	-69.8	i	8.91µM	10µM	i	i
COc1ccc(N(C(=O)c2snc(C(N)=O)c2N)C(C(=O)NC2CCCC2)c2cccs2)c(OC)c1 (centres undefined)	i	i[0.0935 µM]	?	20.6µM	i	i
C=CC(=O)Oc1ccc(N2Cc3ccccc3C2=O)cc1	i	nt	3.66µM	4.61µM	?	i
N#Cc1ccc(CN2CC3(CCN(C(=O)c4ccncc4)CC3)C2)cc1	nt	nt	i	i	nt	nt
COc1ccc(CN(Cc2ccccc2)C(=O)c2ccccc2O)cc1	nt	11µM	nt	nt	nt	nt
CC(=O)CC/C=C(\C)CC/C=C(\C)CC/C=C(\C)CCC=C(C)C	nt	nt	i	i	nt	nt
CN1CCN(c2nc(-c3ccccn3)nc3ccccc23)CC1	i	i	?	?	i	i
O=C(O)c1ccc(S(=O)(=O)N[C@H](Cc2ccc(C(F)(F)F)cc2)C(=O)O)cc1	nt	i	nt	nt	nt	nt
Cc1ccc(OCC(=O)NCC2(N(C)C)CCCCC2)cc1C	nt	i	i	i	i	i
SMILES	IL-1B inflam inh	TDP1 block	TDP1 cell CPT	DT40 TDP1 no CPT	TGFb SMAD3 inh	HepG2 viability
CCOc1ccc(NC(=O)c2ccc3c(SCC(=O)O)c4c(nc3c2)CCC4)cc1	nt	i	i	i	i	i
COc1ccc(NC(=O)c2cccc3c(-c4ccc(O)c(OC)c4)coc23)cc1	i	nt	?	18µM	i	i
COc1ccccc1/C=N/NC(=O)c1cccc(OC(F)(F)C(F)F)c1	i	i	i	?	i	i
Cc1ccccc1C(=O)Nc1cc(-c2cc(C(C)(C)C)oc2C)nn1C	-59	i	?	?	i	i
C[C@H](CO)N1C[C@H](C)[C@H](CN(C)C(=O)c2ccccn2)Oc2cc(C#Cc3ccc(F)cc3)ccc2S1(=O)=O	i	nt	20.6µM	18.4µM	?	i
COc1ccc(S(=O)(=O)NCc2cccs2)cc1	i	22µM	i	i	?	i
Nc1ccccc1C(=O)CC(N)C(=O)O (centres undefined)	nt	i	i	i	nt	nt
O=C(C[N+]1(CCO)CCOCC1)c1cccc2ccccc12	nt	nt	i	i	i	i
O=C(NCC(=O)N1CCCC(C(F)(F)F)C1)c1cccs1 (centres undefined)	i	nt	i	i	i	i
OC(CNc1ccnc2cc(Cl)ccc12)CNC1CCCCC1 (centres undefined)	-114	nt	18µM	16µM	?	i
Cn1c(=O)[nH]c(=O)c2c1nc(N1CCCCC1)n2CC(O)COc1ccc([N+](=O)[O-])cc1 (centres undefined)	i	i	?	?	i	i
CCOC(=O)C1=C(O)/C(=C\c2cc(C)n(-c3ccccc3F)c2C)N=C1C	i	i	12µM	23µM	i	i
COc1cccc(NC(=O)COc2ccc(C(=S)N3CCN(C)CC3)cc2OC)c1	i	i	?	?	i	i
CCN(c1ccc(C(=O)CSc2nnc(C3CC3)n2C2CC2)cc1)S(C)(=O)=O	i	i	i	i	i	i
COc1ccc(N2CC(NC(=O)c3cc4ccccc4o3)CC2=O)cc1OC (centres undefined)	nt	i	?	?	i	i
CCOC(=O)N1CCN(c2ncc(C(F)(F)F)cc2Cl)CC1	i	i	?	?	i	i
CC(C)C[C@H]1COc2cc(N3CCN(Cc4ccccc4F)CC3)ccc2S(=O)(=O)N1	i	nt	?	?	nt	nt
COc1ccc(NC(=O)c2nnn(Cc3nc(-c4cc(Br)ccc4OC)oc3C)c2C)cc1	nt	i	i	18µM	?	i
Cc1ccc(C)c(NC(=O)CN(C)S(=O)(=O)c2ccc3c(c2)CCC(=O)N3)c1	nt	i	i	i	i	i
CC(=O)c1c(C)[nH]c(C(=O)OCC(=O)Nc2ccc3c(c2)OCCO3)c1C	i	i	?	21µM	i	i
O=C(CN1CCN(C(=O)CCC(=O)N2CCC(c3ccccc3)=N2)CC1)Nc1ccc(F)cc1	i	i	?	23µM	i	i
COc1ccc(COC(=O)c2[nH]c3c(c2C)C(=O)CC(c2ccc(OC)c(OC)c2)C3)cc1 (centres undefined)	nt	i	9.2µM	6.51µM	i	i
Cc1ccc(-c2cc(C(=O)NC3=NCCS3)c3ccccc3n2)cc1C	i	i	?	i	i	i
Cc1nc([N+](=O)[O-])c(Br)n1CC(=O)c1ccccc1	?	i	18.4µM	8.2µM	?	i
CC1CN(c2nc3ccccc3cc2-c2ccccc2)CC(C)O1 (centres undefined)	i	i	?	?	i	i
